Structures are written as SMILES. Values joined by “and” are separate entries in the source; they are usually repeats but may differ in a detail not shown here. Equal entries are not always repeated. Active and inactive are the calls of the source.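 How the source made its calls, unless noted: active means compound that reduces growth-factor-driven endothelial tube area in a mixed cell culture, no cutoff stated; inactive means the rest.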

From PubChem BioAssay come the findings set out here.

Experiment [1] is described as follows: P. berghei load reduction in hepatocytes – cell-based, HepG2, luciferase luminescence, HepG2 viability, primary screen (AID 624349; in the data active means parasite load remaining mostly below about 12%, no sharp cut-off; inactive means mostly above about 10%;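 further: 100% = mean of DMSO negative control wells on the same plate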). The settings on record: P. berghei liver stage in HepG2, luciferase luminescence, concentration not given here; parasite load remaining: stronger effect = lower value; viability: measured here: HepG2 viability without parasites.
The nature of experiment [2]: Wnt pathway potentiators raising nuclear beta-catenin – imaging, WNT3A-conditioned medium, mouse C2C12, NPC library, primary screen (AID 1117326; in the data active means nuclear beta-catenin stimulation mostly above about 4.2%, no sharp cut-off; inactive means mostly below about 10%). The conditions noted are these: stronger effect = higher value.
The nature of experiment [3]: stimulators of insulin release from INS-1E, primary screen, cell-based, 5 mM glucose, NPC library (AID 1117329;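 active means compound raises insulin release from rat beta cells at 5 mM glucose, no numeric limit stated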). The settings on record: rat INS-1E insulin secretion, at 10 µM, stronger effect = higher value.
Experiment [4] in a line: growth inhibition of GSK3B-pretreated HCT116 cells – cell-based, CellTiter-Glo, 0.2 to 20 µM (AID 1117336;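 active means compounds lowering colon cancer cell viability after pretreatment blocking the GSK3B kinase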). The conditions noted are these: HCT116 viability after GSK3B inhibitor, at 20 µM, stronger effect = higher value. Background: In ATP-based viability assays light output follows the ATP content of the culture.
A short description of experiment [5]: inhibition of endothelial tube formation, primary screen, imaging, VEGF stimulated, CD31 staining, tube area, NPC library (AID 1117340). The conditions noted are these: VEGF-stimulated ADSC/ECFC co-culture, at 10 µM, stronger effect = higher value.
Experiment [6] can be described thus: GLP1 release stimulators, primary, NCI-H716, NPC library (AID 1117341;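 active means compound raises GLP1 secretion from the human gut endocrine cells, with no numeric limit stated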). The conditions noted are these: NCI-H716 cells, at 10 µM, stronger effect = higher value.
A short description of experiment [7]: HCT116 colon cancer cell growth inhibition, primary screen, CellTiter-Glo luminescence, NPC library (AID 1117342;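 active means compounds that lower survival of HCT116 colon cancer cells in the luminescence readout, no numeric limit stated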). The settings on record: at 20 µM (top of the series).
The nature of experiment [8]: reduced SW480 viability measured with CellTiter-Glo, NPC library, primary (AID 1117343;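 active means compounds that lower viability of the colon cancer cells in the luminescence readout, with no numeric limit stated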). The conditions noted are these: CellTiter-Glo luminescence; at 20 µM (top of the series).
Experiment [9] can be described thus: NPC library primary testing for decreased DLD-1 cell viability via CellTiter-Glo (AID 1117346;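 active means compounds that lower survival of DLD-1 colon cancer cells in the luminescence readout, no cutoff given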). The settings on record: DLD-1 viability, CellTiter-Glo luminescence; at 20 µM (top of the series).
Experiment [10] concerns the target 6-phosphogluconate dehydrogenase, decarboxylating (Homo sapiens) (UniProt P52209). The experiment is described as follows: inhibition of human phosphogluconate dehydrogenase – biochemical, recombinant enzyme, NADPH absorbance, primary screen (AID 1159550;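 active means at least 20% inhibition of 6-phosphogluconate dehydrogenase activity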). The settings on record: recombinant 6PGD, NADPH absorbance 341 nm; at 10 µM; stronger effect = higher value.
Experiment [11] can be described thus: EMT-state selective cytotoxicity in co-culture – imaging, PC-3E GFP, TEM4-18 mCherry, primary screen (AID 1345086;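 active means compounds killing one labelled cell type while sparing the other, by normalised counts and ratio limits, not self-fluorescent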;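 on all read-outs here: cells exposed to compound for 72 h before imaging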;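 on red/green cell ratio (normalised): normalised mesenchymal count divided by normalised epithelial count so high means epithelial killing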). The settings on record: PC-3E GFP / TEM4-18 mCherry co-culture, imaging cell counts, at 1 µM; for red/green cell ratio (normalised): actives lie on both sides.
For experiment [12], the system named is Aerobactin synthetase IucA (Klebsiella pneumoniae hvKP1). Put plainly: IucA enzyme inhibition, primary screen, biochemical, Spectrum library (AID 1346200; call rule not given here;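 further: 100% = wells without compound and 0% = wells lacking enzyme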). The settings on record: malachite green pyrophosphate, A620, at 8 µM, stronger effect = lower value.
For experiment [13], the target named is Mitogen-activated protein kinase 7 (Homo sapiens) (UniProt Q13164). The experiment is described as follows: Gal4-ERK5 driven luciferase induction – cell-based, HTS, primary screen (AID 1508626;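 active means luciferase signal above three times the same-plate solvent-only control wells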;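 further: luciferase driven by Gal4-ERK5 fusion binding five Gal4 sites before minimal TATA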). The settings on record: HeLa Gal4-ERK5 transactivation, 18 h, at 5 µM, stronger effect = higher value.
In experiment [14] the target is NAD(+) hydrolase SARM1 (Homo sapiens) (UniProt Q6SZW1). Put plainly: blocking NAD cleavage by SARM1 SAM-TIR – cell lysate, NAD-Glo luminescence (AID 1508614;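 active means compound whose remaining NAD level is above about 45 nM, limit read from the data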). The conditions noted are these: SAM-TIR HEK293T lysate NADase, at 1 µM, stronger effect = higher value.
The nature of experiment [15]: yeast 75Q aggregation reduction – 75Q-TubU reporter (AID 1593). The conditions noted are these: Yeast 75Q polyglutamine aggregation reporter.
The nature of experiment [16]: blockers of cytochrome c efflux from mitochondria – biochemical, purified mitochondria (AID 1603).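 Further: mouse liver mitochondria challenged with calcium chloride; signal normalized to the plate average as 100%.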 The conditions noted are these: stronger effect = lower value.
Experiment [17] is described as follows: polyglutamine aggregate formation blockers (AID 1604). The settings on record: polyglutamine-induced protein aggregation inhibition assay; stronger effect = higher value; tested at 2.5 µM.
Experiment [18] in a line: MELAS cybrid and Rieske KO viability enhancers – cell-based, MELAS cybrids, Rieske KO mouse fibroblasts, CellTiter-Glo, primary screen (AID 1508586;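 active means mean z-score across replicates of 1.96 or higher in either the MELAS or the Rieske mutant cell line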;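 further: z relative to plate mean and SD of compound and empty wells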). The settings on record: low glucose.
Experiment [19] is described as follows: galactose survival enhancers in mitochondrial complex I cybrids – cell-based, galactose medium, ATP luminescence, primary screen (AID 1645843;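 active means z-score of at least 1.8 in each of two replicates, scored against plate mean and spread of sample wells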;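 further: positive z means more ATP and so rescue of galactose-driven cybrid death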). The settings on record: complex I mutant cybrid cells, 72 h, stronger effect = higher value.
The nature of experiment [20]: viability loss with induced miR-34 in A549 – imaging, A549 dox-inducible miR-34, nuclei and caspase counts, primary screen (AID 1347080;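 active means compounds whose cell count with miR-34 switched on is under 0.7 times the count with it off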). The conditions noted are these: A549 miR-34 inducible, Hoechst nuclei count, 48 h.
[21] abbreviates: measured here: epithelial PC-3E GFP cell survival.
The mark [22] stands for this setting: measured here: mesenchymal TEM4-18 mCherry cell survival.
The mark [23] stands for this setting: MELAS cybrid survival, CellTiter-Glo 48 h, stronger effect = higher value.
Setting [24] is: Rieske KO mouse fibroblast survival, CellTiter-Glo 72 h.

NAD(+) hydrolase SARM1 (Homo sapiens), sequence (Q6SZW1 whole entry, looked up): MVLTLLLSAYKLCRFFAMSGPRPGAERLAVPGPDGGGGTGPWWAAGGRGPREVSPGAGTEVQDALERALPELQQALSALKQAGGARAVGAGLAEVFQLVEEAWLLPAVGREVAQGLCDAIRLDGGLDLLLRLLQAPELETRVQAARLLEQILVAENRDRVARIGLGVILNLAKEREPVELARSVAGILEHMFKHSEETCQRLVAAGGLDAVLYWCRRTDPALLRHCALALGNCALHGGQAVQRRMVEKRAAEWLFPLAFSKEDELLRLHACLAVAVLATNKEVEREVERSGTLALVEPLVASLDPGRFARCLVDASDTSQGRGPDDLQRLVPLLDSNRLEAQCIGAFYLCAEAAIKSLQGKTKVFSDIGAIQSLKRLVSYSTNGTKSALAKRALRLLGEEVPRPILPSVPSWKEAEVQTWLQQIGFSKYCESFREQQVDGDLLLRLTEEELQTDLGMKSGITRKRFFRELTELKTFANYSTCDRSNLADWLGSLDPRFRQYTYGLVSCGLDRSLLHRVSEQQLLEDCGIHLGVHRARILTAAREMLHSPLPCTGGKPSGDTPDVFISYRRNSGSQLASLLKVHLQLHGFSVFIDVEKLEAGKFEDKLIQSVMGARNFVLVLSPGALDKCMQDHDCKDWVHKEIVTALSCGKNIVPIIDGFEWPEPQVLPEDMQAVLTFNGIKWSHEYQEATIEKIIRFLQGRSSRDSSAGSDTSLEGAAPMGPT
6-phosphogluconate dehydrogenase, decarboxylating (Homo sapiens), sequence (P52209 whole entry, looked up): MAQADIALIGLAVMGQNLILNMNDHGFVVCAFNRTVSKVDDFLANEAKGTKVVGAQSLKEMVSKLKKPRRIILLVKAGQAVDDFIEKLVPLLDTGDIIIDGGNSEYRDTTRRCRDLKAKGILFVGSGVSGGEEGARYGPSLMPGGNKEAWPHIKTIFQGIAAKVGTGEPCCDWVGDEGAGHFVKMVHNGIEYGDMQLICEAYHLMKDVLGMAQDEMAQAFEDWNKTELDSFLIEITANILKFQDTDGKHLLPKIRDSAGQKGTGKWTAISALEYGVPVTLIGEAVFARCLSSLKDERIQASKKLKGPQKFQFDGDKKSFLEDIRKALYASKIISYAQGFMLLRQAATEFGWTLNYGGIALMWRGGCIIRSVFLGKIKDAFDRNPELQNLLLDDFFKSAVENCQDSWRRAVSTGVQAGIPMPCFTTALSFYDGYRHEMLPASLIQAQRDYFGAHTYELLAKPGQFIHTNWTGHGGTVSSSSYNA
Mitogen-activated protein kinase 7 (Homo sapiens), sequence (Q13164 whole entry, looked up, the tested form may be a part): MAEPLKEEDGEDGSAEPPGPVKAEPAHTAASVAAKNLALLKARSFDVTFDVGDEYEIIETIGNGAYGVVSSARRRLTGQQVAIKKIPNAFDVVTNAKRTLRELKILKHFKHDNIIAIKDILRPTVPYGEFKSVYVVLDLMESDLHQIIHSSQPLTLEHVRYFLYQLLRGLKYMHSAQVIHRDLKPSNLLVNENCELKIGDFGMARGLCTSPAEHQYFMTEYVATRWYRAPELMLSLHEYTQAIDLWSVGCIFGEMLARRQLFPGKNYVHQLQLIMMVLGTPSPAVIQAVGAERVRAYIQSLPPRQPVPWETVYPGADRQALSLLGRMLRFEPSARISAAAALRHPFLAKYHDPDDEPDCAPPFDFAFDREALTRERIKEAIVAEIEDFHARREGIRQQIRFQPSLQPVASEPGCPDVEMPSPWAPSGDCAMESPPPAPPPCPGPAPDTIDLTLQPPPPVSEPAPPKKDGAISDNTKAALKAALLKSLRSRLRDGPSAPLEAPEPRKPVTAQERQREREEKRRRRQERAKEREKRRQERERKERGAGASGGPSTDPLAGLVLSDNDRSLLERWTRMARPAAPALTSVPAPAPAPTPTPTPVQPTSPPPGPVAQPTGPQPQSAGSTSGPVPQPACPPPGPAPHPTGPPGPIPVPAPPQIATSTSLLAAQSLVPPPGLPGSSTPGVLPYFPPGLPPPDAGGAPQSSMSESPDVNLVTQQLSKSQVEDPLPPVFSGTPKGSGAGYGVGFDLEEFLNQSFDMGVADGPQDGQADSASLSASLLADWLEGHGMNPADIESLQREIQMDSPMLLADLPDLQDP

As for `O=C1c2ccccc2C(=O)c2ccccc21`, the parasite load remaining in experiment [1] is 115% (inactive). The viability in experiment [1] was 67.1%. Moreover, the nuclear beta-catenin stimulation in experiment [2] (at 10 µM) was 1.3% (inactive); in [2] (stimulation, at 2 µM), 0.4%. In addition, the insulin secretion stimulation in experiment [3] was -1.4% (inactive). For the same compound, the viability decrease in experiment [4] is 2.3% (inactive). For the same compound, the tube area decrease in [5] is 6.7% (inactive). In addition, the GLP1 secretion stimulation in [6] is 1.9% (inactive). Also, the inhibition of viability in [7] was -45% (inactive). Moreover, the viability decrease (inhibition) was 31.6% (inactive) in [8] and 4.05% (inactive) in experiment [9]. Moreover, in [10], the inhibition is -2.54% (inactive). Also, the red/green cell ratio (normalised) in experiment [11] was 0.79 (inactive). In addition, the normalised cell number was 1.17 in experiment [11] (setting [21]) and 0.92 in [11] (setting [22]). Besides, in experiment [12], the activity remaining is 119% (inactive). Also, in experiment [13], the luciferase signal was 100 AU (inactive).
Turning to `C[C@H]1O[C@@H](O[C@H]2[C@@H](O)C[C@H](O[C@H]3[C@@H](O)C[C@H](O[C@H]4CC[C@@]5(C)[C@H](CC[C@@H]6[C@@H]5CC[C@]5(C)[C@@H](C7=CC(=O)OC7)CC[C@]65O)C4)O[C@@H]3C)O[C@@H]2C)C[C@H](O)[C@@H]1O`, the nuclear beta-catenin stimulation is 1.3% (inactive) in experiment [2] (at 10 µM) and 1.9% in experiment [2] (stimulation, at 2 µM). Besides, the insulin secretion stimulation in experiment [3] is 0.25% (inactive). Also, in experiment [4], the viability decrease was 84.5% (active). In addition, the tube area decrease in experiment [5] was 112% (active). Besides, in experiment [6], the GLP1 secretion stimulation was 11.6% (inactive). The inhibition of viability in [7] is 61.8% (active). In addition, the viability decrease (inhibition) in experiment [8] is 75.8% (active); in experiment [9] it was 84.5% (active). The inhibition in [10] was -0.54% (inactive). For the same compound, the remaining NAD in experiment [14] was 10 nM (inactive). Moreover, the luciferase signal in experiment [13] was 24 AU (inactive).
`Cc1cccc(C)c1NC1=NCCCS1` returned a score in [15] of 1.34. Further, the cytochrome c release ratio in [16] stood at 0.7. Also, in experiment [17], the inhibition of aggregation amounted to 87.3%. Further, the nuclear beta-catenin stimulation in [2] (at 10 µM) is 0.7% (inactive); in experiment [2] (stimulation, at 2 µM) it was 1.8%. In addition, the insulin secretion stimulation in experiment [3] was 3.2% (inactive). Besides, the viability decrease in [4] is -8.6% (inactive). In addition, the tube area decrease in [5] was -3.5% (inactive). Moreover, the GLP1 secretion stimulation in experiment [6] was 1.7% (inactive). Also, the inhibition of viability in [7] is 10.6% (inactive). For the same compound, the viability decrease (inhibition) in experiment [8] was -13.1% (inactive); in experiment [9], 2.9% (inactive). The inhibition in experiment [10] was -17.7% (inactive). In addition, the red/green cell ratio (normalised) in [11] is 1.15 (inactive). For the same compound, the normalised cell number in experiment [11] (setting [21]) stood at 1.1; in experiment [11] (setting [22]), 1.27. Moreover, the activity remaining in experiment [12] was 116% (inactive). Further, the z-score in experiment [18] (setting [23]) is -0.333 (inactive) and 0.534 (inactive) and -0.793 (inactive); in experiment [18] (setting [24]), -0.0574 and -0.344 and 0.356; in experiment [19] it was 0.22 (inactive) and 0.48 (inactive). In addition, the remaining NAD in experiment [14] is 10 nM (inactive). Further, in [13], the luciferase signal is 36 AU (inactive).
With `CNC(C)(C)Cc1ccccc1`, the score in experiment [15] amounted to 1.71. Moreover, the cytochrome c release ratio in [16] was 1.14. Also, the inhibition of aggregation in experiment [17] is 68.2%. Further, in experiment [1], the parasite load remaining was 104% (inactive) and 157% (inactive) and 55.8% (inactive). Moreover, the viability in experiment [1] is 104% and 88.4% and 81%. The nuclear beta-catenin stimulation was -2.4% (inactive) in experiment [2] (at 10 µM) and 0.7% in [2] (stimulation, at 2 µM). Also, the insulin secretion stimulation in [3] is 2.7% (inactive). The viability decrease in [4] is -16.7% (inactive). Moreover, the tube area decrease in experiment [5] is -0.3% (inactive). Further, the GLP1 secretion stimulation in experiment [6] is 1.1% (inactive). The inhibition of viability in experiment [7] is 0.43% (inactive). The viability decrease (inhibition) in [8] is 15.4% (inactive); in [9], -5.3% (inactive). Moreover, in experiment [10], the inhibition was -16.6% (inactive). In experiment [11], the red/green cell ratio (normalised) was 1.08 (inactive). Also, the values for the normalised cell number in experiment [11] (setting [21]) and in experiment [11] (setting [22]) were 0.92 and 1, respectively. Also, the activity remaining in experiment [12] was 99.6% (inactive). Moreover, the fold change in experiment [20] (stronger effect = lower value) was 0.876 (inactive) and 0.893 (inactive); in experiment [20] (measured here: relative caspase fold change +Dox/-Dox), 1.32 and 3.57. For the same compound, the cell count in experiment [20] (measured here: total cells with miR-34 induction, stronger effect = lower value) was 7450 and 10900; in experiment [20] (measured here: total cells without miR-34 induction) it was 8510 and 12200. Further, the z-score in experiment [18] (setting [23]) is -0.189 (inactive); in experiment [18] (setting [24]), -0.596. Besides, the remaining NAD in [14] was 10 nM (inactive). Also, the luciferase signal in experiment [13] was 56 AU (inactive).

The term viability denotes a read-out of living cells in per cent, often relative to untreated cells. A word on the inhibition: it is the relative decrease from the control value, in per cent.
